Results published in PubChem BioAssay AID1981 (Southern Research Specialized Biocontainment Screening …, 2009).
Screen size: about 2,200 compounds; about 480 (22%) were called active. How the calls were made is not given here. Only a sample is shown. A call without a number means that no potency is given here. Potency and affinity values are given separately.

Test: S. Typhimurium GFP fluorescence dose response in modified counterscreen for PhoP regulon inhibitor project (AID 1981)
Conditions: 4 h; series mostly up to 150 µM

Row | SMILES | outcome
1 | O=C(NCc1cn2ccsc2n1)Nc1ccc(Cl)cc1 | inactive
2 | O=Cc1cn(Cc2ccccc2[N+](=O)[O-])c2ccccc12 | inactive
3 | COCCNC(=O)c1ccc(C(=O)NCCOC)s1 | inactive
4 | C/C(=C\c1ccco1)C1Nc2cccc3cccc(c23)N1 | inactive
5 | Cc1ccc(C(=O)NCC(=O)NCC(=O)OCC(=O)c2ccc([N+](=O)[O-])cc2)cc1 | inactive
6 | CCCCn1c(-c2ccccc2)nc2c(=O)n(C)c(=O)[nH]c21 | inactive
7 | O=C(Cn1nc(Cl)nc1Cl)c1ccc2c(c1)OCCO2 | inactive
8 | Cc1ccc2c(c1)C1CN(C)CCC1N2C(=O)COc1ccc(S(=O)(=O)N2CCOCC2)cc1 (stereo unspecified) | inactive
9 | N#Cc1ccc(CSc2nnc(-c3ccncc3)n2CCc2ccccc2)cc1 | inactive
10 | O=C(Nc1ccccn1)NC1CCCCC1 | inactive
11 | O=C(Nc1ccsc1C(=O)NC1CCCCC1)c1ccccc1 | inactive
12 | COc1ccc(-c2ccc(-c3noc(-c4cccs4)n3)c(OC)n2)cc1 | inactive
13 | CCn1cc(C(C)(C)C)c(C#N)c1NC(C)=O | inactive
14 | Cc1[nH]n(-c2ccccc2)c(=O)c1-c1ccc(Cl)cc1 | inactive
15 | Cc1c(C(c2cccc([N+](=O)[O-])c2O)c2c(C)n(C)n(-c3ccccc3)c2=O)c(=O)n(-c2ccccc2)n1C | inactive
16 | O=C(CCNS(=O)(=O)c1cccc2nsnc12)NCc1cccs1 | inactive
17 | CCOC(=O)C1=C(C)NC(SCc2cc(=O)[nH][nH]2)=C(C#N)C1c1cccs1 (stereo unspecified) | inactive
18 | COc1ccc(N2C(=O)C3CCCN3C2c2cccc(C)c2)cc1Cl (stereo unspecified) | inactive
19 | COc1cc(OC)c(C(=O)Nc2ccc(S(=O)(=O)Nc3ncccn3)cc2)cc1OC | inactive
20 | COc1nccnc1NS(=O)(=O)c1ccc(NC(=S)NC(=O)c2cccnc2)cc1 | inactive
21 | Cc1ccn2cc(CSc3ccccc3N)nc2c1 | inactive
22 | Cc1cccc2cc(C#N)c(N3CCN(C)CC3)nc12 | inactive
23 | CCOC(=O)N1CCN(C(=O)C(NC(=O)c2ccc(CC)cc2)C(C)C)CC1 (stereo unspecified) | inactive

Row | SMILES | outcome
24 | COc1c(Cl)cnn(-c2ccc(C)cc2)c1=O | inactive
25 | O=C(CN1CC(c2ccccc2)CC1=O)N/N=C/c1cc(Br)ccc1O (stereo unspecified) | inactive
26 | O=C(CSCc1ccccc1)N/N=C/c1ccccc1OCc1ccccc1 | inactive
27 | CC(C)(C)c1ccc(C2CC2C(=O)N/N=C\c2cc3ccccc3nc2Cl)cc1 (stereo unspecified) | inactive
28 | CC(C)c1ccc(C2NC(=O)NC3=C2CCc2ccccc23)cc1 (stereo unspecified) | inactive
29 | O=C(NC1CCCCC1)C(c1ccncc1)N(CC1CCCO1)C(=O)C(F)(F)F (stereo unspecified) | inactive
30 | COc1ccc(Nc2nc(NCc3ccco3)nc(N/N=C/c3ccccc3Cl)n2)cc1 | inactive
31 | CCOc1ccc(NC(=O)c2ccc(NC(=O)COC(=O)Cc3ccccc3)cc2)cc1 | inactive
32 | Cc1ccc(NC(=S)NC(NC(=O)c2ccco2)C(Cl)(Cl)Cl)cc1 (stereo unspecified) | inactive
33 | O=C(c1ccccc1)c1c2c(cc3sc4ccccc4[n+]13)-c1cccc3cccc-2c13 | inactive
34 | CN1C(=O)CC(P(=O)(c2ccccc2)c2ccccc2)N(C)C1=O (stereo unspecified) | inactive
35 | COc1ccc(N2C(=O)CC(Sc3nc(C)c4c(n3)CCCC4)C2=O)cc1 (stereo unspecified) | inactive
36 | COC(=O)c1cc(C#N)c(Oc2ccc(F)cc2)nc1C | inactive
37 | Nc1nc2ccccc2n1/N=C/c1ccc(-c2ccccc2)o1 | inactive
38 | CN(C)CCCN(C(=O)CCc1ccccc1)c1nc2ccc(Cl)cc2s1 | inactive
39 | c1ccc(C2(CNc3ccccn3)CCCC2)cc1 | inactive
40 | Cc1ccc(-n2ncc3c(N4CCN(c5ccccc5)CC4)ncnc32)c(C)c1 | inactive
41 | O=C(CC1SC(=NCc2ccccc2)NC1=O)Nc1ccccc1 (stereo unspecified) | inactive
42 | Cc1nn(C)c(C)c1S(=O)(=O)N1CCC(C(=O)NC2CCCCC2)CC1 | inactive
43 | COc1cc(NC(=O)CSc2nnnn2Cc2ccc3c(c2)OCO3)cc(OC)c1 | inactive
44 | Cc1ccc(N)cc1-n1c(C)ccc1C | inactive
45 | CC(C)(C)c1ccc(C(=O)Nc2ccc(C=C(C#N)C#N)cc2)cc1 | inactive
46 | COCCSc1ccccc1C(=O)NCC1CCCO1 (stereo unspecified) | inactive

Row | SMILES | outcome
47 | Cn1c(NCc2cc(Br)ccc2O)nc2ccccc21 | inactive
48 | O=S(=O)(Nc1ccc2c(c1)nc1n2CCN(Cc2ccccc2)C1)c1ccc(Cl)cc1 | inactive
49 | C=CCn1c(SCc2c(C(=O)OC)sc(N)c2C(=O)OC)nnc1-c1ccc(Cl)cc1 | inactive
50 | CCC(CC)C(=O)NCCc1ccc(OC)cc1 | inactive
51 | O=C(Cn1cnc2ccccc2c1=O)NCc1ccco1 | inactive
52 | CC(=O)NCCOc1c(C)cc(S(N)(=O)=O)cc1C | inactive
53 | C=CCOc1ccc(CNc2nn[nH]n2)cc1 | inactive
54 | COC(=O)Cc1c(C)nc2nc(NCc3ccc(Cl)cc3)[nH]n2c1=O | inactive
55 | CN(C)C(=O)On1c(-c2ccccc2)nc2ccc(Cl)cc21 | inactive
56 | CC(C)N(Cc1nc(-c2ccccc2)no1)C(=O)CN(C)S(=O)(=O)c1ccccc1 | inactive
57 | Cc1ccc(Nc2cc(C)nc3nc(C)nn23)cc1 | inactive
58 | COc1ccc(Nc2nnc(SCc3cn4c(C)cccc4n3)s2)cc1 | inactive
59 | CCOC(=O)N1CCN(S(=O)(=O)c2ccc(C(=O)NNc3nc4cc(C)cc(C)c4s3)cc2)CC1 | inactive
60 | Cc1ccc(Nc2nc(Cl)nc(N(C)C#N)n2)cc1 | inactive
61 | Cc1ncc(C23CC4CC(CC(C4)C2)C3)[nH]1 | inactive
62 | CCN(CC)c1nc2n(c(=O)n1)CCO2 | inactive
63 | COc1ccc2c(c1)cc1n2CCN2CCCN=C12 | inactive
64 | C=CCSC1=Nc2sccc2C2=NC(=O)CN12 | inactive
65 | COc1ccc(NC(=O)CSc2nccn2-c2ccccc2)cc1 | inactive
66 | O=C(/C=C/c1ccc2c(c1)OCO2)N1CCN(c2ccccc2F)CC1 | inactive
67 | OC(COCc1cccs1)CN1CCN(c2ccccn2)CC1 (stereo unspecified) | inactive
68 | N#Cc1c(-c2ccco2)cc(-c2ccc(F)cc2)nc1N | inactive
69 | CN1CCN(S(=O)(=O)c2ccc(N)cc2)CC1 | inactive

Row | SMILES | outcome
70 | CC(C)(C)c1ccc(-c2n[nH]c(=S)n2/N=C/c2ccncc2)cc1 | inactive
71 | CC(Cl)C(=O)NNc1cccc(Cl)n1 (stereo unspecified) | inactive
72 | Cc1nc(N2CCN(Cc3ccc4c(c3)OCO4)CC2)nc2c1C(=O)CC(c1ccco1)C2 (stereo unspecified) | inactive
73 | O=C(OCc1ccccc1)c1cn(-c2ccccc2)nc1-c1ccncc1 | inactive
74 | CCc1ccc(C(c2c(C)nn(-c3ccccc3)c2N)c2c(C)nn(-c3ccccc3)c2N)cc1 | inactive
75 | O=C(COC(=O)c1cn(-c2ccccc2)nc1-c1ccccc1)c1cccc([N+](=O)[O-])c1 | inactive
76 | O=C(NCc1ccccn1)c1cn(-c2ccccc2)nc1-c1ccc(Cl)cc1 | inactive
77 | O=C(c1ccc(F)cc1)C(CN1CCOCC1)c1ccccc1 (stereo unspecified) | inactive
78 | O=C(NCc1ccccn1)Nc1cccc(Cl)c1 | inactive
79 | COCCNCCOc1ccccc1-c1ccccc1 | inactive
80 | COc1cc(OC)c(NC(=O)Nc2ccc(OC)c(OC)c2)cc1Cl | inactive
81 | Cc1ccc2cc(CN(CCO)Cc3nnnn3Cc3ccc(F)cc3)c(=O)[nH]c2c1 | inactive
82 | CCOC(=O)C(NS(=O)(=O)c1ccccc1)(C(F)(F)F)P(=O)(OCC(C)C)OCC(C)C (stereo unspecified) | inactive
83 | Cc1cc2cc(CNS(=O)(=O)c3ccc4ccccc4c3)ccc2n1C | inactive
84 | O=C(c1ccccc1)c1coc2ccc(O)c(Cl)c12 | inactive
85 | CC(C)CNC(=O)c1ccc(COc2ccc(Cl)cc2Cl)o1 | inactive
86 | C#CCOc1ccc(Cl)cc1/C=N/O | inactive
87 | Cc1ccc(SC(c2ccc(C)cc2)C(Cn2cncn2)C(=O)c2ccccc2)cc1 (stereo unspecified) | inactive
88 | Cc1cccc(NC(=S)NC(NC(=O)c2ccco2)C(Cl)(Cl)Cl)c1 (stereo unspecified) | inactive
89 | CCOC(=O)C1=C(C)N=c2s/c(=C\c3ccncc3)c(=O)n2C1c1ccc2c(c1)OCO2 (stereo unspecified) | inactive
90 | CCOc1ccc(S(=O)(=O)NNC(=S)Nc2ccc(Br)cc2)cc1 | inactive
91 | CCOC(=O)c1c(NC(=O)COc2ncnc3ccccc23)sc(C)c1CC | inactive
92 | O=C1C(Nc2ccccc2)=C/C(=N/S(=O)(=O)c2cccs2)c2ccccc21 | inactive

Row | SMILES | outcome
93 | Cc1cc(C)c2cc(CN(Cc3cccnc3)C(=O)c3ccc(F)cc3)c(Cl)nc2c1 | inactive
94 | COc1ccc(C(C)=O)c2c(O)cccc12 | inactive
95 | CN(C)CCNC(=O)c1ccc(COCC(F)(F)F)cc1 | inactive
96 | CCN(CC)CCNC(=O)c1cn(CC)c2cc(N3CCN(C(=O)c4ccco4)CC3)c(F)cc2c1=O | inactive
97 | COc1ccc(S(=O)(=O)N2CCN(C(=O)c3c(C)nn(-c4ccccc4)c3Cl)CC2)cc1 | inactive
98 | Cn1c(-c2ccc3c(c2)OCO3)cnc1NCc1cccc(Cl)c1 | inactive
99 | O=C(NCCN1CCOCC1)c1ccc2ccccc2c1 | inactive
100 | Fc1ccccc1CCNCc1cccc(Cl)c1Cl | inactive
101 | O=C(Cc1ccccc1)NCc1ccc(F)cc1 | inactive
102 | c1coc(CNc2c3c(nc4ncnn24)CCCC3)c1 | inactive
103 | O=S(=O)(Nc1ccc2c(c1)nc1n2CCN(Cc2ccccc2)C1)c1ccc(F)cc1 | inactive
104 | CCn1c(SCC(=O)Nc2ccc3c(c2)oc2ccccc23)nnc1-c1ccc(N)cc1 | inactive
105 | CC1(C)CC(=O)C2=C(C1)N(c1ccc(F)cc1)C(N)=C(C#N)C2c1cccs1 (stereo unspecified) | inactive
106 | O=C(Oc1ccc(N(Cc2cccs2)C2=NS(=O)(=O)c3ccccc32)cc1)c1ccc(Cl)cc1 | inactive
107 | O=C(NCCNc1ccc([N+](=O)[O-])cc1C(F)(F)F)c1ccccc1F | inactive
108 | O=C(Nc1cnc2ccccc2c1)N1CCOCC1 | inactive
109 | CCOC(=O)N1CCN(S(=O)(=O)c2ccc(C(=O)NNc3nc4c(C)cc(C)cc4s3)cc2)CC1 | inactive
110 | O=C(c1ccco1)c1cn(CC(=O)N2CCCc3ccccc32)c2ccccc12 | inactive
111 | O=c1cc(O)nc(SCc2ccccc2Cl)[nH]1 | inactive
